BoNT A protease = inhibitors of Botulinum neurotoxin A light chain protease | multiplex microsphere protease substrate cleavage, flow cytometry | inhibition, % at 10 µM | hit rate 0.17% among 360,000 | AID 588499; further: plate controls were buffer without enzyme for full effect and enzyme alone for no effect
Anthrax LF prot = anthrax lethal factor protease inhibition; multiplex microsphere protease cleavage assay, LF; hit rate 0.12% among 360,000; AID 588501; inhibition, % at 10 µM; P15917; further: plate controls were buffer without enzyme for full effect and enzyme alone for no effect
PfHsp40 yeast = compounds rescuing yeast from Plasmodium falciparum HSP40 toxicity. growth rescue, % at 12.5 µM. hit rate 0.68% among 340,000. S. cerevisiae expressing PfHsp40, growth rescue, ATP luminescence; in the data active means growth rescue above about 28%, passing the limit was not always enough;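 further: yeast W303a lacking pdr1 and pdr3 grown in galactose medium; growth measured after three days at 30 °C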
BoNT-F LC inh = BoNT F light chain protease inhibition. Multiplex microsphere protease cleavage assay, flow cytometry. inhibition, % at 10 µM. hit rate 0.22% among 360,000. AID 588497; in the data active means inhibition above about 35%, passing the limit was not always enough; further: plate controls were buffer without enzyme for full effect and enzyme alone for no effect
MazF activator = increases E. coli MazEF RNase cleavage of RNA; FAM/BHQ RNA-DNA oligo cleavage fluorescence, 5 h; activation, % at 20 µM; hit rate 0.32% among 350,000; AID 504720; in the data active means activation above about 50%
Bead autofluor = compound fluorescence in toxin protease inhibitor counterscreen. compound autofluorescence counterscreen, microsphere flow cytometry; hits give high values. fluorescence intensity (concentration not given with the values). hit rate 3.1% among 360,000; in the data active means fluorescence intensity above about 16000
The depositor's hits bear a star. Most compounds without a hit are left out; they make up all but 4.3% or so of the library. Unless noted, no stated cut-off is given here; in the data, active means inhibition above about 30%; inconclusive means no clear call, values can overlap the other calls; inactive means below that.

How did COc1cc(OC)c(N(C)S(=O)(=O)c2cccc(C(=O)NC3=NCCS3)c2)cc1Cl do in these assays?
BoNT A protease: 1; Anthrax LF prot: 0; PfHsp40 yeast: 0; BoNT-F LC inh: -5; MazF activator: 3; Bead autofluor: 4591

What do the screens show for `COc1ccc(-c2csc(NC(=O)c3ccccc3F)c2C(=O)O)cc1`?
BoNT A protease: -3; Anthrax LF prot: -20; PfHsp40 yeast: 310*; BoNT-F LC inh: inconclusive; MazF activator: -8; Bead autofluor: 3814

Results for CCOC(=O)c1ccccc1NC(=O)COC(=O)c1ccc(C)c(S(=O)(=O)N2CCOCC2)c1 ?
BoNT A protease: 1; Anthrax LF prot: inconclusive; PfHsp40 yeast: -1; BoNT-F LC inh: 10; MazF activator: 5; Bead autofluor: inconclusive

How did O=C(C1COc2ccccc2O1)N1CCCC1 (stereo unspecified) do in these assays?
BoNT A protease: inconclusive; Anthrax LF prot: -1; PfHsp40 yeast: 0; BoNT-F LC inh: -4; MazF activator: 2; Bead autofluor: 20678*

How did O=C(c1ccccc1)N1CCCC(C(=O)N2CCCCC2)C1 (stereo unspecified) do in these assays?
BoNT A protease: 1; Anthrax LF prot: 0; PfHsp40 yeast: -1; BoNT-F LC inh: 6; MazF activator: -1; Bead autofluor: 4798

What do the screens show for `c1ccc2sc(-c3ccc4c(c3)OCO4)nc2c1`?
BoNT A protease: -1; Anthrax LF prot: -3; PfHsp40 yeast: 0; BoNT-F LC inh: -5; MazF activator: -6; Bead autofluor: 21120*

What do the screens show for `CCOC(=O)c1c(C)n(-c2ccc(C)cc2)c2ccc(OCC(O)CNCC3CCCO3)cc12` (stereo unspecified)?
BoNT A protease: 0; Anthrax LF prot: -3; PfHsp40 yeast: 1; BoNT-F LC inh: -16; MazF activator: -15; Bead autofluor: 4774

How did O=C(Nc1ccccc1N1CCOCC1)c1cccc2c(Br)cccc12 do in these assays?
BoNT A protease: -2; Anthrax LF prot: 5; PfHsp40 yeast: 0; BoNT-F LC inh: -5; MazF activator: -1; Bead autofluor: 4293

What do the screens show for `CCOc1cc(/C=C2/C(=N)N3C(=NC2=O)SN=C3S(=O)(=O)C(C)C)ccc1OC(=O)c1ccco1`?
BoNT A protease: 2; Anthrax LF prot: 0; PfHsp40 yeast: 10; BoNT-F LC inh: -1; MazF activator: 62*; Bead autofluor: 6340

Results for CCCc1cc(C(N)=O)c(NC(=O)c2cc(C)on2)s1 ?
BoNT A protease: inconclusive; Anthrax LF prot: -14; PfHsp40 yeast: 178*; BoNT-F LC inh: -2; MazF activator: 6; Bead autofluor: 16687*

How did CC(=O)c1ccc(OCCNS(=O)(=O)c2ccc(-n3cnnn3)cc2)cc1 do in these assays?
BoNT A protease: 0; Anthrax LF prot: 1; PfHsp40 yeast: 0; BoNT-F LC inh: -2; MazF activator: 2; Bead autofluor: 5513

Results for CCc1cccc(C)c1NC(=S)NCc1ccc2c(c1)cc(C)n2C ?
BoNT A protease: 57*; Anthrax LF prot: -101; PfHsp40 yeast: 1; BoNT-F LC inh: -141; MazF activator: 8; Bead autofluor: 1803

What do the screens show for `O=C(O)c1ccccc1-n1c2ccccc2c2ccccc21`?
BoNT A protease: 2; Anthrax LF prot: 2; PfHsp40 yeast: 3; BoNT-F LC inh: 9; MazF activator: 3; Bead autofluor: 3616

Results for COc1cc(-c2nn3c(Cc4ccccc4)nnc3s2)cc(OC)c1OC ?
BoNT A protease: 2; Anthrax LF prot: -6; PfHsp40 yeast: 6; BoNT-F LC inh: 3; MazF activator: -1; Bead autofluor: 22616*

What do the screens show for `O=C(CCc1ccccc1)NNC(=O)c1ccc(NC(=O)c2ccccc2)cc1`?
BoNT A protease: -2; Anthrax LF prot: 0; PfHsp40 yeast: -2; BoNT-F LC inh: -24; MazF activator: -4; Bead autofluor: 2080

What do the screens show for `CN(CCc1ccccc1)C(=O)c1cc(COc2ccc(F)cc2Cl)on1`?
BoNT A protease: 1; Anthrax LF prot: 0; PfHsp40 yeast: 12; BoNT-F LC inh: 8; MazF activator: -5; Bead autofluor: 5612

What do the screens show for `Cc1c(/C=N/n2cnnc2)c2ccccc2n1CCOc1ccc(Cl)cc1`?
BoNT A protease: 0; Anthrax LF prot: -5; PfHsp40 yeast: 0; BoNT-F LC inh: -2; MazF activator: 113*; Bead autofluor: 16355*
